# Several values for one entry are separate records, joined by “and”; a condition that tells them apart may be missing. Identical values can stand only once. A number with no mark means an inactive call. A call without a number means that no potency is given here. Activity calls are given as the source filed them. The call rests on the fitted dose curve; in most records, active means well fitted activation curve with a large enough effect; inconclusive means small, poorly fitted or top-dose-only effect; inactive means no such curve, though single readings can be large or run the other way.
# Target: Cytochrome P450 3A4 (Homo sapiens) (UniProt P08684)
# Test: qHTS Assay for Activators of Cytochrome P450 3A4 (AID 885); further: nearly all actives have a fitted effect of over 65% in size
# Conditions: recombinant CYP3A4, Luciferin-PPXE luminescence, 60 min; series mostly up to 57.1 µM
# Procedure, shortened: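 Quantitative HTS format: compounds preincubated with 20nM human CYP3A4 and Luciferin-PPXE substrate at KM, reaction started by NADPH regeneration, stopped after 60 min, luciferase luminescence read 20 min later.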
# Sequence of Cytochrome P450 3A4 (Homo sapiens) (P08684 whole entry, looked up): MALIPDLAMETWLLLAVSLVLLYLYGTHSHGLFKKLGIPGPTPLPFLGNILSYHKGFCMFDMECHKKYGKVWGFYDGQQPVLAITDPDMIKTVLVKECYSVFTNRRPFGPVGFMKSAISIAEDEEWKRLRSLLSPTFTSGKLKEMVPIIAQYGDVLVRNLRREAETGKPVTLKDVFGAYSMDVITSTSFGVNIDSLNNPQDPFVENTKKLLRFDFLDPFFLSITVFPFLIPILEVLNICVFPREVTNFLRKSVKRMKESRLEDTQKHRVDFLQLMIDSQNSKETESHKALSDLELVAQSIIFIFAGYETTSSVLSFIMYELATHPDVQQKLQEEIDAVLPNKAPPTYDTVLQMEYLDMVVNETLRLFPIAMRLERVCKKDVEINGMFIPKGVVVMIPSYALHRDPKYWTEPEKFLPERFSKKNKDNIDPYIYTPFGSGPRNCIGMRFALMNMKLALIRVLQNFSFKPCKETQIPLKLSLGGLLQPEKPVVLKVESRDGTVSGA
Compound,"activity change, positive = activation",Potency
CC[C@@H](c1ccccc1)n1c(=O)n2n(c1=O)[C@H]1[C@H](O)[C@H]3O[C@@H]3/C(=N/OCc3ccccc3)[C@@H]1CC2,-33.4% [at 11.4 µM],
COC(=O)NC(/C(C(=O)OC)=C(\C)NCc1ccccc1)c1ccccc1 (centres undefined),-30.2% [at 11.4 µM],
O=C1[C@H]2[C@H]3[C@H](O)[C@H](O)C/C(=N/OC[C@@H](O)COCc4ccco4)[C@@H]3CC[C@@H]2C(=O)N1c1cccc(Oc2ccccc2)c1,-40.2% [at 11.4 µM],
CC(=O)OC[C@@H]1O[C@H](CCO/N=C(\C)CCN2CCc3nc(-c4ccccc4)c(-c4ccccc4)cc3C2)C=C[C@@H]1OC(C)=O,-47.2% [at 11.4 µM],
CC(=O)OC[C@@H]1O[C@H](C/C=N\O[C@@H](C)c2cn([C@H](CO)Cc3ccccc3)nn2)C=C[C@@H]1OC(C)=O,-51.6% [at 11.4 µM] and -34% [at 11.4 µM],
COC(=O)[C@@H]1C[C@H]2CC[C@H](O)C[C@H]2N1Cc1ccc(N2CCOCC2)cc1,,inactive
CO[C@H]1COC(=O)[C@@H](C)COC(=O)[C@@H](Cc2ccccc2)NC(=O)C/C=C\[C@H]1C,-36.8% [at 11.4 µM],
Nc1cc(=O)[nH]c(=O)n1Cc1ccccc1,,inactive
CO[C@H]1COC(=O)[C@H](Cc2ccccc2)NC(=O)C/C=C\[C@@H](C)[C@H](OC)COC(=O)C/C=C\[C@@H]1C,-59.6% [at 11.4 µM],
CCC1=C2CC[C@H]3C(=O)N(C)C(=O)[C@H]3[C@H]2[C@@]2(C)C(=O)N(CC(=O)OC)C(=O)N2C1=O,,inactive
COC(=O)c1ccc(CN2[C@H](C(=O)OC)C[C@@]3(O)[C@H](O)[C@H](O)[C@H](O)C[C@@H]23)cc1,,inactive
Cn1c(N)c(C(=O)COC(=O)c2cc(-c3ccccc3)nc3ccccc23)c(=O)n(Cc2ccccc2)c1=O,,inactive
Nc1cc(=O)[nH]c(=O)n1CC1CC1,,inactive
N#Cc1ccc(C23CC4(C2)[C@H](CN(CC2CCCCC2)[C@@H]4c2ccccc2)C3c2ccc(Cl)nc2)cc1 (some centres undefined),,inactive
